Rows were chosen to be rich in hits. Some 3.5% of all compounds tested hit in one or more screens of this group.
FBW7 act – activators of human E3 ligase FBW7; Q969H0; AID 1259310; AlphaScreen FBW7–phospho-cyclin E peptide binding, activator screen; 0.13% of 650,000 active; normalized activity (activation), % at 26.1 µM; in the data active = normalized activity above about 1.9%;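 note: purified mutant Fbw7 with reduced substrate affinity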
GPR151 activ – activates the human receptor GPR151; AID 1508602; Q8TDV0; activation, % at 11.2 µM; PathHunter beta-arrestin GPR151 cells, luminescence; 1% of 650,000 active; in the data active = activation above about 4.9%;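 note: 0% = median of compound wells and 100% = cells with positive control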
MITF primary – blocks human microphthalmia-associated transcription factor; AlphaScreen MITF homodimerization, bead proximity signal; inhibition, % at 2.6 µM; 0.91% of 650,000 active; O75030; in the data active = inhibition above about 50%;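 note: 0% = vehicle wells with protein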
Target sequence (O75030 whole entry, looked up): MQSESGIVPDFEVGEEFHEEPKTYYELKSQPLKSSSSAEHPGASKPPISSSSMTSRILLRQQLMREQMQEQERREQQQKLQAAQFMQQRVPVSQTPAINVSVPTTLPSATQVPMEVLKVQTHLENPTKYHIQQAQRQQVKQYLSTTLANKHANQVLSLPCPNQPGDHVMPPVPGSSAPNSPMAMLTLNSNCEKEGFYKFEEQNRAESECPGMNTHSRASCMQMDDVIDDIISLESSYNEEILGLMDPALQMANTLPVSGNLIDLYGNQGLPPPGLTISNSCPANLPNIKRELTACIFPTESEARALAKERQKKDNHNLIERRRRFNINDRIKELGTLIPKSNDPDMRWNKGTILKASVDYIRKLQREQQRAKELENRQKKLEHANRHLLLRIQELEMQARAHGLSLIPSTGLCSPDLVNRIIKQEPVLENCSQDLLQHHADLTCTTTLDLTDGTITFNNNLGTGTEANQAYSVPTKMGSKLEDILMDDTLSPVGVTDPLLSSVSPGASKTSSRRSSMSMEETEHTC
TEAD-YAP inh – TEAD-YAP interaction inhibition; HEK-TIYL cells, TEAD-Gal4/YAP UAS-luciferase luminescence; inhibition, % at 9.12 µM; 1.4% of 640,000 active; AID 1259422; in the data active = inhibition above about 32%;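 note: 0% = median of test compound wells and 100% = reference inhibitor wells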
GPR151 confirm – human GPR151 activation, confirmation screen. activation, % at 11.2 µM. shares compounds with GPR151 activ. GPR151 PathHunter beta-arrestin cells, luminescence, 90 min; % of EA-reagent control over plate median. AID 1508609. 6,700 tested, under 10 active;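 active = mean percent activation across replicates above the confirmation screen cutoff of 4.91%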
GPR119 ag – activates human GPR119 in a GPR151 counter-screen | shares compounds with GPR151 activ | GPR119 PathHunter beta-arrestin cells, luminescence, 90 min; 0 = compound-well median, 100 = enzyme-acceptor control | activation, % at 11.2 µM | 0.3% of 6,700 active;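 active = mean percent activation in the counterscreen above 29.09%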;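 note: counterscreen on off-target GPR119 to flag nonselective hits from the GPR151 activator screen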
An asterisk follows results filed as active; . = no result shown.

SMILES	FBW7 act	GPR151 activ	MITF primary	TEAD-YAP inh	GPR151 confirm	GPR119 ag
COC(=O)c1c(NC(=O)CSc2nnc(C)s2)sc(C(C)=O)c1C	0.0	7.4*	4.7	2.6	0.2	6.7
CCCN(CCC)S(=O)(=O)c1ccc(NS(=O)(=O)c2ccc(F)cc2)cc1	0.3	6.1*	3.2	6.0	0.0	-14.0
COc1ccc(OC)c(CN2CCC(O)CC2)c1	0.1	-0.5	36.6	-4.2	.	.
O=C(O)c1cccn1-c1cccc([N+](=O)[O-])c1	0.0	-1.1	-0.7	-4.0	.	.
O=C(CCCC(=O)OCC(=O)c1ccccc1)Nc1ccccc1	0.0	0.3	3.7	-0.6	.	.
COc1ccc(S(=O)(=O)Oc2cccc(C=C3C(=O)NC(=O)NC3=O)c2)cc1	-1.0	6.1*	-5.2	-9.8	-0.1	7.5
CCCCN(C)C(=O)c1sc2ncn(Cc3ccccc3Cl)c(=O)c2c1C	0.6	-1.0	6.7	12.2	.	.
CCOC(=O)c1c(-c2ccc(C)o2)csc1NC(=O)c1cccs1	0.0	8.2*	10.7	2.5	-0.7	2.3
Cc1nc(CNc2nncc(-c3ccc(Cl)cc3)n2)cs1	-0.1	9.4*	-0.1	-24.3	-0.6	2.5
COCCN(Cc1cccc(OC)c1)C(=O)c1nc2ccc(-c3cn[nH]c3)cc2s1	0.2	0.9	3.8	-8.8	.	.
COc1ccc(S(=O)(=O)Nc2ccccc2SC)cc1Br	1.0	5.7*	15.8	-2.6	-0.5	4.3
COc1ccc(-n2cc(-c3ccc(Cl)cc3)[n+]3c2SCCC3)cc1	-0.1	-1.0	-0.9	26.4	.	.
CN(C)C(C(=O)NC1CCCC1)c1ccc(Cl)cc1 (stereo unspecified)	-0.1	6.0*	-3.8	3.5	-1.0	-3.4
c1cnc(SCCCOc2ccc3ccccc3c2)nc1	0.3	-0.1	3.8	-41.0	.	.
COc1ccc(C2/C(=C(/O)c3ccccc3)C(=O)C(=O)N2CCCn2ccnc2)c(OC)c1 (stereo unspecified)	-0.1	5.9*	-21.3	2.2	1.7	-3.9
O=C(O)C1CCCN(c2ncnc3scc(-c4ccccc4)c23)C1 (stereo unspecified)	0.2	17.9*	4.4	-5.2	-1.4	-3.8
Cc1c(C(=O)Nc2cccc(NC(=O)c3cccs3)c2)cccc1[N+](=O)[O-]	-0.2	5.5*	-26.6	-2.8	-1.4	-7.8
Cc1sc(NC(=O)c2cc3ccccc3oc2=O)nc1-c1ccc(Br)cc1	0.0	7.4*	-1.9	-5.7	1.9	-2.3
Cc1nc2ccc(N=Cc3ccc(N(C)C)cc3)cc2s1	-0.2	2.0	4.2	-0.2	.	.
O=C(CCCn1nc(-c2ccccc2)c2ccccc21)NCc1ccccn1	-0.3	7.6*	7.3	3.4	-0.4	-6.7
CC[C@H](C)[C@@H]1NC(=O)[C@@H]2C[C@H](NC(=O)Nc3cccc(Cl)c3)CN2C1=O	0.0	5.3*	-10.4	-20.9	-0.2	8.6
O=C(CSc1nc2ccccc2c(=O)[nH]1)N1CCc2ccccc2C1	0.0	0.1	14.6	-2.1	.	.
COc1ccc(-c2cc(C(F)(F)F)n3ncc(C(=O)N4CCCCC4)c3n2)cc1	0.3	-0.6	5.9	-0.5	.	.
CCOC(=O)C(CC)Sc1nc2[nH]ncc2c(=O)[nH]1 (stereo unspecified)	0.7	1.7	7.8	8.2	.	.
COC(=O)C(C)n1c(=O)c2c(nc3n(-c4ccc(C)c(C)c4)c(C)c(C)n23)n(C)c1=O (stereo unspecified)	-0.1	5.3*	4.5	-1.1	0.1	3.7
SMILES	FBW7 act	GPR151 activ	MITF primary	TEAD-YAP inh	GPR151 confirm	GPR119 ag
Cc1ccc(-c2cncc(-c3cc(Nc4ncccn4)nc(C)n3)c2)cc1	0.1	-1.3	42.2	0.6	.	.
COc1ccccc1/C=C/c1nc2ccccc2c(=O)o1	0.0	-7.4	7.2	-53.9	.	.
COc1ccc(-c2nc3ncnc(Nc4ccc(NC(C)=O)cc4)c3[nH]2)cn1	0.1	0.5	22.3	11.8	.	.
c1ccc(CCn2c(-c3ccc(C4CCCCC4)cc3)csc2=Nc2ccccc2)cc1	0.0	-0.8	-4.5	3.7	.	.
CC1CCN(S(=O)(=O)c2cccc(-c3nnc(-c4cccc([N+](=O)[O-])c4)o3)c2)CC1	-0.1	5.6*	0.1	6.2	1.2	3.0
CCCN(Cc1cccc(O)c1)CC1CC1	0.1	1.2	-8.2	1.1	.	.
COC(C(=O)Nc1c(F)cccc1F)c1ccccc1 (stereo unspecified)	0.5	5.9*	0.7	-0.9	-0.5	-7.7
CCOc1ccc(NC(=O)C2C3C=CC4(O3)C2C(=O)N(CCC(C)C)C4C(=O)NC2CCCCC2C)cc1 (stereo unspecified)	-0.1	-0.7	-7.3	1.6	.	.
C=CCn1c(=O)c2c(nc3n(-c4ccc(Cl)cc4)c(C)c(C)n23)n(C)c1=O	0.3	-1.0	12.5	11.4	.	.
COc1ccc(/C=C/c2nc(-c3cccnc3)no2)cc1OC	0.2	8.7*	-1.8	-65.9	-0.1	-14.9
Nc1cc(=O)[nH]c(SCc2cn3ccccc3n2)n1	-0.1	5.4*	-4.0	0.3	0.4	-5.3
O=C1N[C@@H](Cc2c[nH]c3ccccc23)C(=O)N2CCN(C(=O)c3ccc4ccccc4c3)C[C@H]12	-0.1	2.4	3.7	5.3	.	.
Cc1c(Cl)cccc1NC(=O)C(=O)NCC(O)c1ccccc1 (stereo unspecified)	-0.1	7.3*	-1.6	-6.0	-0.2	10.1
O=C(CCC(=O)c1ccccc1)OCCCCOC(=O)CCC(=O)c1ccccc1	0.0	-0.7	0.2	8.7	.	.
CC(=O)Nc1ccc(Nc2nc(-c3cccc(C(C)=O)c3)ncc2C)cc1	-0.1	2.5	-2.5	21.7	.	.
Cc1c(C(=O)Nc2ccc3oc(-c4cccnc4)nc3c2)cccc1[N+](=O)[O-]	0.0	11.2*	13.7	-3.2	-0.8	0.4
O=C(NCCc1csc2nc(-c3ccc(F)cc3)nn12)C(=O)Nc1cccc(Cl)c1	0.2	-0.8	-14.0	1.4	.	.
O=C(COc1cccc(Cl)c1Cl)c1ccc[nH]1	-0.2	9.9*	0.1	-9.4	0.1	-12.4
CC(C(=O)Nc1ccc(Br)cc1F)N1Cc2ccccc2C1=O (stereo unspecified)	-0.1	0.6	0.4	2.2	.	.
CC(=O)c1ccccc1NS(=O)(=O)c1ccc(F)c(F)c1	0.3	0.0	24.2	15.1	.	.
CCc1ccc(OCC(=O)N/N=C/c2ccc(O)cc2)cc1	0.8	5.2*	6.1	9.6	-1.4	-4.4
O=C(Nc1cc(Oc2ccc(F)cc2F)cc([N+](=O)[O-])c1)c1oc(=O)c2ccccc2c1-c1ccccc1	0.3	5.5*	0.9	-8.0	-0.4	7.6
CC(=O)Nc1ccc(S(=O)(=O)c2ccc(NC(C)=O)c([N+](=O)[O-])c2)cc1[N+](=O)[O-]	0.7	7.5*	14.7	4.5	1.3	9.9
